This note sets out measurements from PubChem BioAssay (Tox21).

Records with an inconclusive call do not appear. Active and inactive are the calls of the source. Unless noted, calls follow the shape of the dose curve; as a rule, active = well fitted curve in the direction sought with a large enough effect in the repeat runs; inconclusive = weak or mixed curves; inactive = no such curve, though single readings can be large; an effect the other way counts as inactive or inconclusive.

Assay [1] in a line: qHTS assay for small molecules that induce genotoxicity in human embryonic kidney cells expressing luciferase-tagged ATAD5 (AID 651632). Also: nearly all actives have a fitted effect of over 15% in size. Summed up:
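Increased luciferase signal from ATAD5-tagged reporter cells indicates DNA-damage-driven ATAD5 induction. HEK293T cells are treated for 16 hr at 37C before detection with Amplite.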

Assay [2] is described as follows: qHTS assay for small molecule agonists of the p53 signaling pathway - cell viability (AID 651633; calls by dose curve; also: potency is read from the fitted curve at half-maximal effect; nearly all actives have a fitted effect of over 30% in size). Summed up: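 p53RE-bla cells, seeded at 4,000 per well and rested 5 h at 37 C/5% CO2, received compounds in DMSO for 16 h at 37 C. CellTiter-Glo was then added, and luminescence was read after 30 min at room temperature to gauge cytotoxicity.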
Assay [3] can be described thus: qHTS assay for small molecules that induce genotoxicity in human embryonic kidney cells expressing luciferase-tagged ATAD5 - cell viability (AID 651634; calls by dose curve; also: potency is read from the fitted curve at half-maximal effect; nearly all actives have a fitted effect of over 25% in size). Summed up:
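Cytotoxicity counterscreen in HEK293T cells bearing an ATAD5-luciferase reporter: live-cell protease activity measured by CellTiter-Fluor fluorescence after 15.5 hr compound exposure.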

Assay [4] can be described thus: qHTS assay for small molecule disruptors of the mitochondrial membrane potential - cell viability (AID 720634; calls by dose curve;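 also: human HepG2 liver cancer cells; series mostly up to about 83 µM; nearly all actives have a fitted effect of over 20% in size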). Summed up:
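After overnight attachment at 37 C, HepG2 cells received compound or DMSO vehicle for 1 hr. Viability is then taken from ATP-driven luminescence following a 30 min room-temperature CellTiter-Glo step.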

Assay [5] is described as follows: qHTS assay for small molecule disruptors of the mitochondrial membrane potential (AID 720635). Also: potency is read from the fitted curve at half-maximal effect. Summed up:
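HepG2 cells (2,000/well) attached overnight at 37C, then took compound for 1 hr at 37C, 5% CO2. Mito-MPS dye was added for 30 min; fluorescence was read at 490/535 nm (monomers) and 540/590 nm (aggregates).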

Assay [6] is described as follows: qHTS assay to test for compound auto fluorescence at 590 nm (red) in HepG2 cells (AID 720674). Summed up: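 Intrinsic compound fluorescence in the red window (Ex/Em 540/590 nm) is measured in attached HepG2 cells exposed for 1 hr, DMSO vehicle as baseline, benchmarked to Rose Bengal sodium.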
A short description of assay [7]: qHTS assay to test for compound auto fluorescence at 535 nm (green) in HepG2 cells (AID 720675).
Assay [8] is described as follows: qHTS assay to test for compound auto fluorescence at 460 nm (blue) in HEK293 cells (AID 720678). Summed up:
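Measured: blue fluorescence (Ex 405/Em 460 nm) of compound-treated HEK293 cells, incubated overnight at 37C with 5% CO2 and scaled to triamterene equivalents.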

A short description of assay [9]: qHTS assay to test for compound auto fluorescence at 590 nm (red) in HEK293 cells (AID 720679). Summed up: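 Using HEK293 cells at 2,000 per well, the screen added 23 nL of each compound after cell attachment and incubated overnight (37C, 5% CO2). The plate reader then captured red-label fluorescence, Ex/Em 540/590nm.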
A short description of assay [10]: qHTS assay to test for compound auto fluorescence at 535 nm (green) in HEK293 cells (AID 720680).
Assay [11] in a line: qHTS assay to test for compound auto fluorescence at 460 nm (blue) in HEK293 cell free culture (AID 720681). Summed up:
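Test compounds were pinned into cell-free culture medium (DMEM with 10% FBS) and fluorescence was read directly at Ex/Em 405/460 nm. Signals were expressed as fluorescence equivalents of triamterene, with DMSO vehicle as control.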

Assay [12] can be described thus: qHTS assay to test for compound auto fluorescence at 535 nm (green) in HEK293 cell free culture (AID 720682). Summed up:
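Measurement is a direct plate read of green fluorescence (485 nm in, 535 nm out) after compound addition to serum-supplemented DMEM lacking cells, with fluorescein used to express intensities.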

Assay [13] can be described thus: qHTS assay to test for compound auto fluorescence at 590 nm (red) in HEK293 cell free culture (AID 720683). Summed up: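 Tox21 10K library compounds were pinned into cell-free DMEM with 10% FBS and fluorescence was read at excitation 540 nm. Activity is expressed as Rose Bengal sodium equivalency.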
Assay [14] is described as follows: qHTS assay to test for compound auto fluorescence at 590 nm (red) in HepG2 cell free culture (AID 720684). Summed up: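 Measured in medium alone (MEM containing 10% FBS) following pintool addition of compound; emission at 590 nm with 540 nm excitation, referenced to Rose Bengal sodium.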
The nature of assay [15]: qHTS assay to test for compound auto fluorescence at 460 nm (blue) in HepG2 cell free culture (AID 720685). Summed up: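 Compound (23 nL) or DMSO pinned into cell-free MEM with 10% FBS; blue fluorescence read at 405/460 nm excitation/emission, expressed as auto-fluorescence equivalency to triamterene.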
Assay [16] can be described thus: qHTS assay to test for compound auto fluorescence at 535 nm (green) in HepG2 cell free culture (AID 720686).
The nature of assay [17]: qHTS assay to test for compound auto fluorescence at 460 nm (blue) in HepG2 cells (AID 720687). Summed up: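 Cells (2,000/well in MEM with 10% FBS) attached overnight at 37 C, then were exposed to compound or DMSO for 1 hr at 37 C, 5% CO2. Fluorescence read at Ex/Em 405/460 nm, expressed as triamterene-equivalent signal.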
The nature of assay [18]: qHTS assay to identify small molecule antagonists of the glucocorticoid receptor (GR) signaling pathway - cell viability counter screen (AID 720693). Also: potency is read from the fitted curve at half-maximal effect; nearly all actives have a fitted effect of over 55% in size.
The nature of assay [19]: qHTS assay for identifying genotoxic compounds that show differential cytotoxicity against isogenic chicken DT40 cell lines with known DNA damage response pathways - wild type cell line (AID 743012). Also: potency is read from the fitted curve at half-maximal effect; nearly all actives have a fitted effect of over 60% in size. Summed up: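 Cells (DT40 wild type, 300/well) are treated with DMSO-dissolved compounds after a ~0.5 h pre-incubation and kept 40 h at 37 C/5% CO2. Viability is then measured by CellTiter-Glo luminescence following 30 min at room temperature.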

Assay [20] is described as follows: qHTS assay for identifying genotoxic compounds that show differential cytotoxicity against isogenic chicken DT40 cell lines with known DNA damage response pathways - Rev3 mutant cell line (AID 743014). Also: potency is read from the fitted curve at half-maximal effect; nearly all actives have a fitted effect of over 55% in size.
Assay [21] in a line: qHTS assay for identifying genotoxic compounds that show differential cytotoxicity against isogenic chicken DT40 cell lines with known DNA damage response pathways - Rad54/Ku70 mutant cell line (AID 743015). Also: potency is read from the fitted curve at half-maximal effect; nearly all actives have a fitted effect of over 60% in size.
Assay [22] is described as follows: qHTS assay to identify small molecule antagonists of the androgen receptor (AR) signaling pathway - cell viability counter screen (AID 743033; also: potency is read from the fitted curve at half-maximal effect; nearly all actives have a fitted effect of over 45% in size).
For assay [23], the target named is Androgen receptor (Homo sapiens) (UniProt P10275). Description: qHTS assay to identify small molecule antagonists of the androgen receptor (AR) signaling pathway (AID 743035; active = well fitted inhibition curve with a large enough effect in the signal ratio in the repeat runs, not every such curve was filed as active; the % refers to the signal ratio; also: potency is read from the fitted curve at half-maximal effect). Summed up: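 Antagonism is scored as loss of R1881-driven beta-lactamase reporter expression in HEK293 cells carrying the reporter under a UAS element, after 16 h co-treatment at 37C and a 2 h room-temperature FRET substrate read.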
Androgen receptor (Homo sapiens), sequence (P10275 whole entry, looked up): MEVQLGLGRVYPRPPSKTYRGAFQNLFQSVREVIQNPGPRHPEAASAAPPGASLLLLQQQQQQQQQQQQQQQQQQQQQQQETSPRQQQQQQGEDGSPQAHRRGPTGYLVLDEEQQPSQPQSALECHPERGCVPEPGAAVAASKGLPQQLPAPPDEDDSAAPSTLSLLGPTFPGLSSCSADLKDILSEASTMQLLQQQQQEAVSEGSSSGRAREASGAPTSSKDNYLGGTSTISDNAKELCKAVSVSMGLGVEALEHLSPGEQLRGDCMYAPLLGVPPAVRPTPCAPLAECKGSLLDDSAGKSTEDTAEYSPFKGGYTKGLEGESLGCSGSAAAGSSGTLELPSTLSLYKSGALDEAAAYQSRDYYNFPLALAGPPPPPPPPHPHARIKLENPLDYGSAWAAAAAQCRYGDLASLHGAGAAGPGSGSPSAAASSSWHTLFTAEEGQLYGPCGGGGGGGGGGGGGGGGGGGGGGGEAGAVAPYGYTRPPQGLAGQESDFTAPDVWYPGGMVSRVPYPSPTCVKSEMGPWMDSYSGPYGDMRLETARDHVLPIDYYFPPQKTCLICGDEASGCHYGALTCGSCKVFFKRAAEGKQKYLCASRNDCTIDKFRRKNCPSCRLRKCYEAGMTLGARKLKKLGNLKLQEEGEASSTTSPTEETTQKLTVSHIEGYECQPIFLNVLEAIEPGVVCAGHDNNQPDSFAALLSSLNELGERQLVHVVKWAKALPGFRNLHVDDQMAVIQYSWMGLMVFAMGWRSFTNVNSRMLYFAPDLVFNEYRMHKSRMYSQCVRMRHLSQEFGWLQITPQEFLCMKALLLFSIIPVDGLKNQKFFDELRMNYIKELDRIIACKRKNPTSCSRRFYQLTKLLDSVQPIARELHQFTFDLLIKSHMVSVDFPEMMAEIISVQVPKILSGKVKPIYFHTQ

A short description of assay [24]: qHTS assay to identify small molecule antagonists of the thyroid receptor (TR) signaling pathway - cell viability counter screen (AID 743064). Also: nearly all actives have a fitted effect of over 50% in size. Summed up:
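Compounds were tested on GH3.TRE-Luc cells in the presence of T3 at 1 nM final. Following 23.5 h at 37 °C, cell viability was quantified by CellTiter-Fluor.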

A short description of assay [25]: qHTS assay to identify small molecule antagonists of the thyroid receptor (TR) signaling pathway (AID 743065). Also: series mostly up to about 70 µM; nearly all actives have a fitted effect of over 55% in size. Summed up:
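GH3.TRE-Luc rat pituitary cells carrying two TR response elements driving luciferase were plated for 4 h, given compound plus 1 nM T3 (final), and incubated 23.5 h at 37 C. ONE-Glo luminescence measured reporter inhibition; CellTiter-Fluor fluorescence tracked cytotoxicity.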

Assay [26] relates to thyroid hormone receptor (rat, GH3 cells). Description: qHTS assay to identify small molecule agonists of the thyroid receptor (TR) signaling pathway (AID 743066; calls by dose curve).
A short description of assay [27]: qHTS assay to identify small molecule antagonists of the estrogen receptor alpha (ER-alpha) signaling pathway - cell viability counter screen (AID 743074; calls by dose curve;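 also: HEK293 cells carrying ER-alpha-UAS-bla reporter stimulated with 17beta-estradiol; potency is read from the fitted curve at half-maximal effect; nearly all actives have a fitted effect of over 45% in size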).
The target in assay [28] is Estrogen receptor (Homo sapiens) (UniProt P03372). Description: qHTS assay to identify small molecule agonists of the estrogen receptor alpha (ER-alpha) signaling pathway (AID 743075; calls by dose curve;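 also: HEK293 GripTite cells with ER-alpha and UAS-driven beta-lactamase reporter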).
Estrogen receptor (Homo sapiens), sequence (P03372 whole entry, looked up): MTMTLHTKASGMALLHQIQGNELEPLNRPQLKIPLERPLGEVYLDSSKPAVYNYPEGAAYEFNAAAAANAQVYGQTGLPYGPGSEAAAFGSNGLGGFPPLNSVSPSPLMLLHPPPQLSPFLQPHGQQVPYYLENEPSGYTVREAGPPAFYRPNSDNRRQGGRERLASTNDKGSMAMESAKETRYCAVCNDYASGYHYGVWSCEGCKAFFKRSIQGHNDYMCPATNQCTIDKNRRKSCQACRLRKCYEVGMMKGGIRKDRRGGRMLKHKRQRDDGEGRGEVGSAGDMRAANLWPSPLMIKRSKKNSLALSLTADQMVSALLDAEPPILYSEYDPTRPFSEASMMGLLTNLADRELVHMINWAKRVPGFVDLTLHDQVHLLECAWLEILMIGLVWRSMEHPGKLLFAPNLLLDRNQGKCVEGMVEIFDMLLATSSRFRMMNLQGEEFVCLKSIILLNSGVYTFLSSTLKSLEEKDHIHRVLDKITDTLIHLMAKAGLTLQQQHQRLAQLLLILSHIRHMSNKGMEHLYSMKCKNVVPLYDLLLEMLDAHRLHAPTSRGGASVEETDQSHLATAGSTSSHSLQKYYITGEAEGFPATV
Assay [29] is described as follows: qHTS assay to identify small molecule antagonists of the estrogen receptor alpha (ER-alpha) signaling pathway using the BG1 cell line - cell viability counter screen (AID 743081).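 Also: compound given together with 17beta-estradiol as the ER stimulus; series mostly up to about 70 µM; nearly all actives have a fitted effect of over 45% in size.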
A further assay concerns the target Aromatase (Homo sapiens) (UniProt P11511). Description: qHTS assay to identify aromatase inhibitors (AID 743083). Also: series mostly up to about 70 µM; nearly all actives have a fitted effect of over 55% in size.
Assay [30] in a line: qHTS assay to identify aromatase inhibitors - cell viability counter screen (AID 743084).
The nature of assay [31]: qHTS assay to identify small molecule that activate the aryl hydrocarbon receptor (AhR) signaling pathway - cell viability counter screen (AID 743086).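 Also: HepG2 liver cells carrying the AhR DRE luciferase reporter; series mostly up to about 70 µM; nearly all actives have a fitted effect of over 45% in size.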 Summed up:
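HepG2-AhR-luc (HG2L7.5c1) cells, 4000/well, were preincubated 5 h at 37C, exposed to compound in qHTS format for 24 hr at 37C, then given CellTiter-Fluor for 30 min; viability was read as fluorescence in the reporter wells.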

Assay [32] concerns the target Acetylcholinesterase (Homo sapiens) (UniProt P22303). Description: Acetylcholinesterase (AChE) small molecule antagonists: fluorescence cell-based qHTS assay (AID 1347398; calls by dose curve; also: potency is read from the fitted curve at half-maximal effect; nearly all actives have a fitted effect of over 50% in size). As to conditions: Potency: AChE activity; outcome: AChE activity. Summed up: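 Thiocholine generated from acetylthiocholine by SH-SY5Y cell AChE is detected with Thiolite Green (Ex/Em 490/520 nm) after 40 min at room temperature, following 30 min compound pretreatment at 37 C.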

Assay [33] shares this target. Description: Acetylcholinesterase (AChE) small molecule antagonists: enzyme-based qHTS assay with human liver microsomes (AID 1347399; calls by dose curve; also: nearly all actives have a fitted effect of over 60% in size). As to conditions: Potency: qHTS inhibition; outcome: qHTS inhibition. Summed up:
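Recombinant human AChE (50 mU/mL in the enzyme mix) and human liver microsomes (0.25 mg/mL final) were preincubated with compound and NADPH (0.25 mg/mL final) for 30 min at 37 C. Acetylthiocholine/DTNB was then added; thiocholine was read colorimetrically after 10 min at room temperature.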

Acetylcholinesterase (Homo sapiens), sequence (P22303 whole entry, looked up): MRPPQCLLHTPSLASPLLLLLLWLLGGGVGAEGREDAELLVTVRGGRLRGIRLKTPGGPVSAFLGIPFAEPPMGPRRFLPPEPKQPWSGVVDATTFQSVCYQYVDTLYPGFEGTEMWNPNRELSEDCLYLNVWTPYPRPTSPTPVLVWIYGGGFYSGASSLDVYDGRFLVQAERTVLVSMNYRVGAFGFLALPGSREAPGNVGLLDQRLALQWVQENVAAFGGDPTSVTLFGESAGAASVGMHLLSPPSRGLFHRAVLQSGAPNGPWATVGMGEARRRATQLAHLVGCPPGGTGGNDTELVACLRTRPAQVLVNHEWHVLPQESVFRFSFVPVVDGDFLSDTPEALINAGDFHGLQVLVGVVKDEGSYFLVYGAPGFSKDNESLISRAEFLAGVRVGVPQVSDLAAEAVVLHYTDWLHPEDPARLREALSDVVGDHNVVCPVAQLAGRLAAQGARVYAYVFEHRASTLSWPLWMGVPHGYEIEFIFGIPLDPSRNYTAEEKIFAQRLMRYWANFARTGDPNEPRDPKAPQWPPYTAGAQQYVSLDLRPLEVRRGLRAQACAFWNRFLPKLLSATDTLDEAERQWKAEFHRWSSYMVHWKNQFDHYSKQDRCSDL
Aromatase (Homo sapiens), sequence (P11511 whole entry, looked up): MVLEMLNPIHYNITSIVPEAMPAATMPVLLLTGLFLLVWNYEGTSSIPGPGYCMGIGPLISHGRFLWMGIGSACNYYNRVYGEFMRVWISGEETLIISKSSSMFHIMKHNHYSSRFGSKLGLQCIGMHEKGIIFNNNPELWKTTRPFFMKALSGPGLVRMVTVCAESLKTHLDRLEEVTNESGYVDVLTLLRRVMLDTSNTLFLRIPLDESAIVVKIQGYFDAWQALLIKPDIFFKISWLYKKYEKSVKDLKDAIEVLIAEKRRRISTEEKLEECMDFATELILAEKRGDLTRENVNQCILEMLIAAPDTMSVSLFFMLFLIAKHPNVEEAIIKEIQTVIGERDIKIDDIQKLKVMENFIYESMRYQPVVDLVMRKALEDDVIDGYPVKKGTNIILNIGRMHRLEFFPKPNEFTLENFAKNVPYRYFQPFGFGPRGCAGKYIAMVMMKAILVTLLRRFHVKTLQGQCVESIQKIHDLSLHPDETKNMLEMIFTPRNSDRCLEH

Regarding `CC(=O)O[C@H]1C[C@H](O[C@H]2[C@@H](O)C[C@H](O[C@H]3[C@@H](O)C[C@H](OC4CC[C@@]5(C)C(CC[C@@H]6[C@@H]5CC[C@]5(C)[C@@H](C7=CC(=O)OC7)[C@@H](O)C[C@]65O)C4)O[C@@H]3C)O[C@@H]2C)O[C@H](C)[C@H]1O[C@@H]1O[C@H](CO)[C@@H](O)[C@H](O)[C@H]1O` (some centres undefined), the outcome in [1], in assay [4], in assay [6], in [7], in assay [8] and in assay [9] was inactive. Also, the call in [10], in assay [11], in assay [12], in assay [13], in [14] and in [15] was inactive. In addition, the result in assay [16], in assay [17], in [26] and in assay [30] was inactive. In addition, the Potency in assay [2] is 376 nM (active); in [3], 750 nM (active); in assay [5], 944 nM (active); in assay [18] it was 2390 nM (active); in [19] it was 2110 nM (active); in assay [20] it was 2660 nM (active). The Potency in assay [21] is 2660 nM (active); in assay [22] it was 601 nM (active); in assay [23], 4250 nM (active); in assay [27], 379 nM (active). Further, the Potency result (in assay [24]; in [25]; in assay [28]; in [29]; in the assay with Aromatase (Homo sapiens); in [31]) was “inactive” in each case.

With `COc1cccc(-c2ccc(/C=C\CN3CCCCCC3)cc2Cl)c1`, the Potency in assay [32] is 31600 nM (active). Also, the Potency entry in [33] was “inactive”.
